# PolyA inh: yeast polyadenylation inhibition; activity score, % at 12 µM; S. cerevisiae SKY197-pL101 polyadenylation reporter, beta-gal luminescence; efflux-impaired pdr1/pdr3 knockout yeast; score 100 = 6 SD above DMSO; 0.02% of 300,000 active;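 active = lowest replicate activity score at least 50, where 100 means six control SD above control mean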;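 also: yeast exposed to compound for 9 h at 30 °C; higher score means more reporter readthrough which indicates perturbed polyadenylation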
# DAX1 inh-1: blocks DAX1 repression of SF-1 activated StAR promoter. HEK293T StAR-luciferase reporter, SF-1/DAX-1 repression relief. inhibition, % at 6.8 µM. 1.1% of 370,000 active;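 active = inhibition above the mean over all tested compounds plus 3 SD, cut at about 3.6% in these data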;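 also: 0% = DAX-1 cells with DMSO and 100% = cells lacking DAX-1 with DMSO; higher inhibition means more luminescence from relief of DAX-1 repression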
# hcDAF12 agonist: activators of H. contortus DAF-12 nuclear receptor | HEK293 hcDAF-12 lit1-tk-luc reporter, luminescence; 0% DMSO, 100% Δ7-dafachronic acid | activation, % at 6.8 µM | 1.4% of 370,000 active | AID 652067;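 active = activation above the mean of all tested compounds plus 3 SD, cut at about 5.5% in these data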;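 also: 100% = response to 3 µM Δ7-dafachronic acid high control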
# ssDAF12 agonist: S. stercoralis DAF-12 activation, primary screen; activation, % at 6.8 µM; HEK293 ssDAF-12/GRIP1 lit1-tk-luc reporter, luminescence; % of 3 µM dafachronic acid response; 1% of 370,000 active;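 active = activation above the mean over all tested compounds plus 3 SD, cut at about 0.9% in these data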;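 also: 0% = DMSO-only wells and 100% = 3 µM delta7-dafachronic acid wells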
# DAX1 inh-2: inhibitors of human orphan nuclear receptor DAX1 (NR0B1); inhibition, % at 6.75 µM; 0.99% of 340,000 active; P51843; HEK293 Gal4-DAX1 luciferase reporter, luminescence; AID 504766;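 active = inhibition above the mean over all tested compounds plus 3 SD, cut at about 4.2% in these data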;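 also: 0% = DAX1-transfected cells with DMSO and 100% = empty-vector control cells with DMSO; inhibition shows as a rise in luminescence from relieved DAX1 repression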
# Target sequence (P51843 207-470 limits assumed): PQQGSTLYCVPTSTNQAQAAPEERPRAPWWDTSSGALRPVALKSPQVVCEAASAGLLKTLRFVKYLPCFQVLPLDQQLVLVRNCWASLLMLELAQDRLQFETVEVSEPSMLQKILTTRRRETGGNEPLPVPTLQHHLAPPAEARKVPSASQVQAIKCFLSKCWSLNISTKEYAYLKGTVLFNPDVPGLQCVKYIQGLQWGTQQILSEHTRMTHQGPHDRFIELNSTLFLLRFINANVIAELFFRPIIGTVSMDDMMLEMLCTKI
# hgDAF12 agonist: hgDAF-12 agonism, primary luciferase screen | AID 687014 | HEK293 GAL4-hgDAF12 UAS-luciferase reporter, agonist luminescence; normalized to butyrate control | activation, % at 6.8 µM | 1.8% of 370,000 active;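 active = activation above a cutoff set at the mean of all screened compounds plus 3 SD, cut at about 10% in these data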;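 also: 0% = DMSO wells and 100% = sodium butyrate wells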
# Active calls of the source: *; · = not tested or not shown. Rows were chosen to be rich in hits. Some 4.1% of all compounds tested hit in one or more screens of this group.
SMILES,PolyA inh,DAX1 inh-1,hcDAF12 agonist,ssDAF12 agonist,DAX1 inh-2,hgDAF12 agonist
CCOC(=O)CC(=O)CSc1nc2ccc(OC)cc2cc1C,-2.4,0.5,0.0,1.7*,-0.1,3.4
CCC(=O)NNc1nc2c(F)cc(F)cc2s1,-17.8,0.2,1.0,1.1*,2.8,5.1
O=C(CSC(=S)N1CCOCC1)Nc1nc(-c2ccccc2)c(-c2ccccc2)o1,10.7,0.8,-0.4,-1.3,5.6*,0.5
Nc1ccc2c(c1)sc1ccccc12,3.7,1.9,2.6,-1.0,0.7,11.2*
O=c1c2ccccc2n(Cc2ccccc2)n1[C@@H](Cc1ccccc1)Cn1cc(C2CCCC2)nn1,·,-0.9,-0.8,-1.6,·,3.1
FC(F)Oc1ccc(C2N=C(c3ccccc3)NO2)cc1 (stereo not drawn),5.2,1.1,4.2,0.5,1.0,13.2*
O=[N+]([O-])c1ccc(COc2ccccc2CO)cc1,·,2.2,0.5,-1.0,·,7.3
Cc1cc(C)nc(Nc2ccc(O)cc2)n1,-8.4,-0.3,-1.2,-1.2,0.4,-0.6
Cc1ccc(S(=O)(=O)NCC(=O)Nc2cccc([N+](=O)[O-])c2)cc1,4.7,-0.5,5.3,1.7*,-0.1,1.1
COc1ccccc1S(=O)(=O)N(C)C[C@H]1Oc2cc(Br)ccc2S(=O)(=O)N([C@H](C)CO)C[C@H]1C,·,-1.2,-2.9,-1.2,·,-1.1
CCOC(=O)CN1C(=O)/C(=C/c2ccccc2Br)Oc2ccccc21,-14.2,0.5,5.6*,-1.3,0.8,-2.1
O=C(O)c1ccccc1SCC(=O)N1CCc2ccccc21,-1.9,0.9,2.0,7.6*,-0.9,2.9
COC(=O)c1ccc(/C=N/Nc2nc3ccccc3[nH]2)cc1,7.1,0.9,1.6,-0.5,0.0,6.5
COc1ccccc1C(=O)NNC(=O)c1ccc(C)cc1,-9.1,0.0,-0.3,-0.3,-0.3,3.1
CCSc1nnc(Cc2cc(=O)[nH]c(=O)[nH]2)n1-c1ccc(F)cc1,-12.0,0.5,3.2,-1.5,1.5,-0.4
O=C(Nc1c(F)cc(F)cc1Br)c1cc(S(=O)(=O)N2CCN(c3ccccn3)CC2)ccc1F,-0.3,-2.1,-2.7,-2.1,4.7*,-1.4
CCOC(=O)C1(CC2CC2)CCN(C(=O)c2ocnc2C)CC1,4.3,0.4,1.4,-0.4,4.3*,2.7
O=C(Nc1ccccc1Br)c1cc(=O)c2ccccc2o1,-7.0,1.6,1.0,0.6,4.2,10.9*
CC(OC(=O)c1cccnc1Cl)C(=O)Nc1ccc(S(N)(=O)=O)cc1 (stereo not drawn),-7.1,-0.3,-0.6,-2.1,6.2*,0.9
COc1ccc(CC(=O)Nc2ccc(-c3cn4ccccc4n3)cc2)cc1,14.8,0.1,-2.2,-1.5,-0.6,3.2
COc1ccc2nc(SCC(=O)NC(C)c3ccccc3)[nH]c2c1 (stereo not drawn),·,-0.2,-1.9,-0.7,0.9,-0.6
Cc1ccc(NC(=O)Nc2ccc3c(c2)CCC3)c(C)c1,·,1.4,0.9,-0.6,0.0,-0.1
CCCCNC(=O)OC1CCC12CCC(c1ccccc1)CC2 (stereo not drawn),·,-1.6,0.1,-1.6,·,5.9
CC(=O)Nc1cccc(NC(C)=C(C#N)C#N)c1,2.9,0.3,0.2,-1.1,-0.8,1.4
Cc1cccc(C)c1NCc1n[nH]c(=S)n1-c1ccccc1,-5.5,-0.1,-0.2,-0.6,4.7*,2.5
SMILES,PolyA inh,DAX1 inh-1,hcDAF12 agonist,ssDAF12 agonist,DAX1 inh-2,hgDAF12 agonist
CCN(C(=O)CCc1cn(CC)c2ccccc12)c1ccc(Oc2cccnc2)cc1,·,3.6*,-0.8,-0.3,·,11.4*
CCOC(=O)CSc1nc2cc(C)cc(C)c2cc1C#N,-15.8,-0.3,-0.8,-0.6,-0.4,-0.8
CC1CC(NC(=O)c2c(O)nc3sccn3c2=O)CC(C)(C)C1 (stereo not drawn),-8.7,2.0,-2.5,-0.5,6.4*,4.2
Cc1nc2c(Cl)cccc2c2c1CC(CBr)O2 (stereo not drawn),-9.6,-0.2,-2.1,-1.8,-0.9,-1.2
COc1cc(CCC(=O)OCC(=O)Nc2cc(S(=O)(=O)N3CCOCC3)ccc2Cl)cc(OC)c1OC,·,2.1,-2.1,-1.2,0.3,0.6
COc1ccc(NC(=O)O/N=C/c2c(C)nn(C(C)(C)C)c2C)cc1,-9.8,1.2,-0.9,-0.9,6.3*,-0.8
Cc1ccc(NC(=O)c2ccc(OC(=O)COc3ccc(Cl)cc3C)cc2)cc1,5.7,3.9*,6.1*,0.4,0.7,12.7*
Cc1ccc2nc(-c3ccccc3)c(CN3CCOCC3)n2c1,0.9,0.5,-0.7,-1.4,1.6,11.2*
COc1ccccc1OCc1nc2ccccc2n1C,12.5,0.5,0.7,-0.5,0.6,6.8
C#CCN1CC(N(C)CCOC(=O)CCCc2ccccc2)CS1(=O)=O (stereo not drawn),·,0.2,-2.9,-1.1,·,-1.1
COC(=O)C1=C(C)N(Cc2cccc(C(F)(F)F)c2)C(=NCc2ccc3c(c2)OCO3)NC1c1ccc(Cl)cc1 (stereo not drawn),·,-0.1,0.9,-1.1,·,2.6
O=C(CSc1ccc([N+](=O)[O-])cc1)NNC(=O)c1ccccc1F,-1.4,-0.7,-0.8,-0.7,0.3,1.6
C#CCN(Cc1ccco1)C(=O)c1nnc2c3cc(OC)ccc3n(S(=O)(=O)c3ccc(OC)cc3)c2n1,·,0.6,0.4,-0.3,·,3.4
COc1cc(COCC(O)CN2C(C)CCCC2C)cc(OC)c1OC (stereo not drawn),-1.5,0.0,2.4,-1.7,4.6*,1.2
CCOC(=O)c1cn2nc(Oc3ccc(NC(C)=O)cc3)ccc2n1,-6.9,0.0,-0.6,0.6,4.9*,1.2
Cc1ccc2nc(-c3cccc(Cl)c3)c(Cc3cccc(Cl)c3)n2c1,·,3.4,2.4,-0.3,·,10.2
Cc1ccc(C)c(NC(=S)N(C)CCO)c1,21.3,-0.4,-1.0,-1.3,4.8*,-1.6
COC(=O)[C@]12C[C@H](CC(=O)NCc3cccc4ccccc34)C(=O)N(Cc3ccc(Cl)cc3Cl)C1=C[C@H](C1CCCC1)O[C@@H]2C,·,0.4,-1.2,-1.0,·,3.9
CCC1=NN2C(=N)/C(=C\c3cccn3-c3cccc(Cl)c3)C(=O)N=C2S1,3.5,-0.4,0.5,-1.5,-1.2,0.7
O=C(CSc1nnc(NC(=O)c2ccco2)s1)Nc1ccccc1F,-0.5,0.0,0.9,-1.4,1.9,1.9
CC1(C)OC(=O)C(=CNC(=O)c2c(F)cccc2F)C(=O)O1,-9.0,0.0,-1.3,-1.1,0.2,-0.2
CCCCCn1c(=O)[nH]c2cc(C(=O)O)ccc2c1=O,2.0,-0.1,-1.7,-1.7,-0.2,-1.6
CCCC[C@H](C(=O)N(CC)c1ccccc1)[C@@H](O)c1ccc(Cl)cc1,·,-1.0,-2.2,-0.1,·,1.9

# From PubChem BioAssay
